# According to the supplement of paper PMC13380429:
# A number with no mark means an inactive call.
# System: Vero E6 infected with SARS-CoV-2
# Experiment: inhibition of SARS-CoV-2 cytopathic effect; higher = more antiviral protection, active = above 15
# Settings: 48 h
SMILES,inhibition of SARS-CoV-2 cytopathic effect (1 nM) [%],inhibition of SARS-CoV-2 cytopathic effect (8.33 nM) [%],inhibition of SARS-CoV-2 cytopathic effect (100 nM) [%],inhibition of SARS-CoV-2 cytopathic effect (833.33 nM) [%],inhibition of SARS-CoV-2 cytopathic effect (10000 nM)
CO[C@H]1CC[C@H](N2C(=O)CNc3ncc(-c4ccc(C(C)(C)O)nc4)nc32)CC1,0.96,-0.05,0.58,-3.48,-14.6%
CN(C)CCOC1=Cc2ccccc2Sc2ccc(Cl)cc21 [zotepine],3.4,2.96,4.34,0.16,-3.52%
C[C@]12CC[C@H](O)CC1=CC[C@@H]1[C@@H]2CC[C@]2(C)C(c3cccnc3)=CC[C@@H]12 [Abiraterone (CB-7598)],2.77,5.09,3.28,2.56,1.88%
COc1ccc(-c2cc(=O)c3c(O)cc(O)cc3o2)cc1O [diosmetin],-0.61,-0.9,-1.66,-3.02,2.95%
CCSc1ccc2c(c1)N(CCCN1CCN(C)CC1)c1ccccc1S2 [thiethylperazine],-3.78,-1.48,-1.97,-4.23,22.5% (active)
CN/C(=N\c1ccc(C2=NNC(=O)CC2C)cc1)NC#N (stereo not given) [siguazodan],1.52,1.14,-0.26,1.67,-1.34%
CCCCOc1c(C(=O)c2c(F)cc(C)cc2F)c[nH]c2nncc1-2,0.56,-0.26,0.08,-0.55,-3.38%
C[C@H](Cc1cc2c(c(C(N)=O)c1)N(CCCO)CC2)NCCOc1ccccc1OCC(F)(F)F [silodosin],3.7,-1.05,2.16,2.24,3.11%
NC(=O)C[S+]([O-])C(c1ccccc1)c1ccccc1 (stereo not given),-2.5,-3.65,-0.185,-1.01,-3.77%
O=S(=O)(O)c1cc(I)c(O)c2ncccc12 [chiniofon],-0.29,-0.47,-0.93,3.44,-0.39%
NC(=O)OCC(O)COc1ccc(Cl)cc1 (stereo not given) [chlorphensin-carbamate],2.19,-1.72,1.24,2.98,4.44%
CCNC(=O)C#Cc1ccc2c(C(=Nc3ccc(CN(C)C)cc3)c3ccccc3)c(O)[nH]c2c1,0.51,-0.81,-4.45,-15.2,-20.6%
O=C(O)CNC(=O)C(CS)Cc1ccccc1 (stereo not given) [thiorphan],-4.27,-1.61,-5.99,-4.04,-6.09%
CC(C)(O)CC(=O)NCCn1ccc2ncnc(Nc3ccc(Oc4cccc(C(F)(F)F)c4)c(Cl)c3)c21,4.78,7.81,3.51,-7.39,-14.1%
CC(C)(C)CC(C)(C)c1cc(Cc2cc(C(C)(C)CC(C)(C)C)cc(-n3nc4ccccc4n3)c2O)c(O)c(-n2nc3ccccc3n2)c1 [bisoctrizole],0.77,2.98,2.99,1.93,3.96%
CC[C@H](NC(=O)c1c(C)c(-c2ccccc2)nc2ccccc12)c1ccccc1,1.87,4.53,5.18,3.05,-2.21%
Cc1nc2ccc(Oc3ccc(F)cc3)cc2c(=O)n1C[C@H]1CCCN(C(C)C)C1,0.11,0.49,1.67,0.07,-5.71%
C[C@@H](Nc1cc(F)cc(F)c1)c1cc(C(=O)N(C)C)cc2c(=O)cc(N3CCOCC3)oc12,-3.44,-2.8,-5.04,1.19,-4.12%
Cc1cc(C#N)cc(C)c1Oc1nc(Nc2ccc(C#N)cc2)nc(N)c1Br [etravirine],-0.95,-0.81,-2.15,-5.24,-2.04%
CCOC(=O)c1ccc(O)cc1 [ethyl-paraben],0.82,3.38,-1.2,0.24,-1.28%

SMILES,inhibition of SARS-CoV-2 cytopathic effect (1 nM) [%],inhibition of SARS-CoV-2 cytopathic effect (8.33 nM) [%],inhibition of SARS-CoV-2 cytopathic effect (100 nM) [%],inhibition of SARS-CoV-2 cytopathic effect (833.33 nM) [%],inhibition of SARS-CoV-2 cytopathic effect (10000 nM)
CN1CCN(c2cccc(Nc3nc4c(-c5ccc(S(C)(=O)=O)cc5)cccn4n3)c2)CC1,-0.26,0.06,0.85,-0.58,-4.01%
COc1cc(Nc2nc3ccccc3nc2NS(=O)(=O)c2ccc(NC(=O)c3ccc(C)c(OC)c3)cc2)cc(OC)c1,1.14,4.37,1.01,-1.67,0.57%
CN(C)CCOc1cc(-c2cn[nH]c2)ccc1NC(=O)C1COc2ccccc2O1 (stereo not given),-1.4,1.35,0.53,-5.69,-6.4%
CCCCC(CC)CNC(=N)NC(=N)NCCCCCCNC(=N)NC(=N)NCC(CC)CCCC (stereo not given) [alexidine],-2.11,4.36,2.23,-6.06,-18.2%
O=C(NC1CCC1)c1ccc(C#Cc2cccc(F)c2)nc1,0.19,-1.61,-2.31,-1.49,2.23%
CC1(N)CCN(c2cnc(-c3cccc(Cl)c3Cl)c(N)n2)CC1,-2.86,2.23,2.58,-1.51,-9.83%
O=C1c2ccccc2C(Cc2ccnc(F)c2)(Cc2ccnc(F)c2)c2ccccc21,0.2,0.21,5.3,2.26,-2.51%
N=C(N)NC(=N)Nc1cccc(Cl)c1 [m-chlorophenylbiguanide],4.17,4.54,0.58,-7.74,-1.2%
O=C1NC(=O)[C@@]2(CCOc3ccc(F)cc32)N1 [sorbinil],-0.44,-2.13,-2.63,-0.6,-0.07%
Oc1c(Cl)cc(Cl)cc1Sc1cc(Cl)cc(Cl)c1O [bithionol],0.29,0.59,-0.92,-0.55,2.32%
CC1(C)OC(=O)C(OCC2CC2)=C1c1ccc(S(C)(=O)=O)cc1 [firocoxib],-1.63,-1.5,0.34,0.04,-1.02%
CN(C)c1ccc(-c2nc3c(N4CCN(CC(=O)Nc5nccs5)CC4)c(Cl)cnc3[nH]2)cc1,0.9,-0.82,-1.07,0.5,13.9%
Cc1[nH]c2ccccc2c1CCNCc1ccc(/C=C/C(=O)NO)cc1 [panobinostat],-1,-0.99,-7.01,-13.3,-14.4%
O=C(CO)[C@@H](O)[C@@H](O)[C@H](O)CO [tagatose],-1.77,-0.71,-0.15,-0.41,0.74%
CC1(C)O[C@H]2CC(=O)OC[C@]23[C@H]2CC[C@@]4(C)[C@H](c5ccoc5)OC(=O)[C@H]5O[C@]54[C@]2(C)C(=O)C[C@@H]13 [limonin],-0.51,-0.42,-2.25,-1.69,-2.49%
CONC(=N)c1ccc(-c2ccc(-c3ccc(C(=N)NOC)cc3)o2)cc1 [pafuramidine],-0.94,1.16,-0.24,0.72,2.7%
CCC1(C)CC(=O)NC(=O)C1 [bemegride],-1.73,-2.18,-2.05,1.29,-2.8%
NC(=O)OCCCc1ccccc1 [phenprobamate],0.89,0.93,-0.42,-2.45,-2.7%
CCc1nn(CCCN2CCN(c3cccc(Cl)c3)CC2)c(=O)n1CCOc1ccccc1 [nefazodone],-0.85,0.31,-12.7,0.6,-2.21%
COC1=CC(=O)C[C@@H](C)[C@]12Oc1c(Cl)c(OC)cc(OC)c1C2=O [griseofulvin],1.17,0.82,0.95,2.52,1.84%
